Drawing on paper PMC8384837, “Expanding the binding specificity for RNA recognition by a PUF domain”, this text covers binding signal for 8 sequences.

Residue numbers refer to the chain shown, from its start.

Common to all, as to test: yeast three-hybrid, YBZ-1, SC-Leu-His + 0.5 mM 3-AT, 4 days
Holding throughout (conditions): tags: N-Gal4 AD-HA kept; label: inside an RPR1-promoter hybrid RNA with tandem MS2 sites; ssRNA

One experiment addresses PUM1 PUF domain R5-KPC (Homo sapiens, UniProt Q14671 828-1176, C1007K;R1008P;Q1011C). The essentials: (§1)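 Pumilio-1 PUF domain libraries, randomized at the three base-contacting residues of each repeat, were co-expressed with matching RNA elements from a centromeric plasmid in strain YBZ-1, which carries a LexA–MS2 coat fusion and a HIS3 reporter. Transformants grew for four days on SC-Leu (input) or on SC-Leu-His + 0.5 mM 3-AT (selection), and the repeat regions were PCR-amplified and Illumina-sequenced. The interaction score is the log change in variant frequency from input to selection. That logarithm is base 2, with a pseudocount of 1 where a variant was absent.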

A further experiment has as its target PUM1 PUF domain R5-DRC (Homo sapiens, UniProt Q14671 828-1176, C1007D;Q1011C). The essentials:
as §1

The next experiment deals with PUM1 PUF domain R5-DHV (Homo sapiens, UniProt Q14671 828-1176, C1007D;R1008H;Q1011V). A digest of the protocol: as §1
The next experiment has as its target PUM1 PUF domain R8-LYC (Homo sapiens, UniProt Q14671 828-1176, N1122L;Q1126C). The essentials: as §1
Another experiment concerns the target PUM1 PUF domain R8-RSR (Homo sapiens, UniProt Q14671 828-1176, N1122R;Y1123S;Q1126R). The essentials:
as §1

A further experiment has as its target PUM1 PUF domain R8-KRR (Homo sapiens, UniProt Q14671 828-1176, N1122K;Y1123R;Q1126R). A digest of the protocol:
as §1

The target of the next experiment is PUM1 PUF domain R7-KYR (Homo sapiens, UniProt Q14671 828-1176, S1079K;N1080Y;E1083R). The essentials: as §1
The target in another experiment is PUM1 PUF domain R4-GPQ (Homo sapiens, UniProt Q14671 828-1176, N971G;H972P). A digest of the protocol:
as §1

A further experiment concerns the target PUM1 PUF domain R1-NRR (Homo sapiens, UniProt Q14671 828-1176, S863N;Q867R). A digest of the protocol:
as §1

The target of the next experiment is T1, PUM1 PUF domain R6-EWC (Homo sapiens, UniProt Q14671 828-1176, N1043E;Y1044W;Q1047C).
T1 sequence: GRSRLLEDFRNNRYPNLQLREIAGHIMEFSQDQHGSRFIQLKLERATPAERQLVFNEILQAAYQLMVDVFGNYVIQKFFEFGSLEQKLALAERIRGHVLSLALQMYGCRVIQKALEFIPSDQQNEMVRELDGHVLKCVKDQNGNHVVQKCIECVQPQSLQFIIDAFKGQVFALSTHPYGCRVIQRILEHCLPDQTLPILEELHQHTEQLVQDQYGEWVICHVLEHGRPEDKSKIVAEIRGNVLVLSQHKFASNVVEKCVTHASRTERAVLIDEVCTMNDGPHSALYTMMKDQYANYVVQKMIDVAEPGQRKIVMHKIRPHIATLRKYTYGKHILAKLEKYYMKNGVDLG
The essentials:
as §1

The target of a further experiment is T2, PUM1 PUF domain R6-NWP (Homo sapiens, UniProt Q14671 828-1176, Y1044W;Q1047P).
T2 sequence: T1 sequence with E216N, C220P
A digest of the protocol: as §1

In the case of “GGCUAGAACUAGUGGAUCCCCCGGCGCCCGGCGGCUCGAGCCCGGGUAAGUGUCAAUAGUCUGCAUGCCGCCGGGCGCCAUGCCUGCAGGUCGACUCUAGAAAACAUG”, the results for the binding signal in the experiment with PUM1 PUF domain R5-KPC, in the experiment with PUM1 PUF domain R5-DRC and in the experiment with PUM1 PUF domain R5-DHV were 4.19 log2 enrichment (interaction score), 3.58 log2 enrichment (interaction score) and 3.11 log2 enrichment (interaction score), respectively.

“GGCUAGAACUAGUGGAUCCCCCGGCGCCCGGCGGCUCGAGCCCGGGUAAGCGUAAAUAGUCUGCAUGCCGCCGGGCGCCAUGCCUGCAGGUCGACUCUAGAAAACAUG”: the binding signal in the experiment with PUM1 PUF domain R8-LYC was 2.73 log2 enrichment (interaction score); with PUM1 PUF domain R8-RSR, 2.47 log2 enrichment (interaction score); in the experiment with PUM1 PUF domain R8-KRR, 5.14 log2 enrichment (interaction score).

Turning to “GGCUAGAACUAGUGGAUCCCCCGGCGCCCGGCGGCUCGAGCCCGGGUAAGUAUAAAUAGUCUGCAUGCCGCCGGGCGCCAUGCCUGCAGGUCGACUCUAGAAAACAUG”, the binding signal with PUM1 PUF domain R7-KYR is 3.64 log2 enrichment (interaction score).

“GGCUAGAACUAGUGGAUCCCCCGGCGCCCGGCGGCUCGAGCCCGGGUAAGUCUAAAUAGUCUGCAUGCCGCCGGGCGCCAUGCCUGCAGGUCGACUCUAGAAAACAUG”: in the experiment with PUM1 PUF domain R7-KYR, the binding signal was 5.86 log2 enrichment (interaction score).

“GGCUAGAACUAGUGGAUCCCCCGGCGCCCGGCGGCUCGAGCCCGGGUAAGUGUACAUAGUCUGCAUGCCGCCGGGCGCCAUGCCUGCAGGUCGACUCUAGAAAACAUG”: the binding signal with PUM1 PUF domain R4-GPQ was 2.42 log2 enrichment (interaction score).

For “GGCUAGAACUAGUGGAUCCCCCGGCGCCCGGCGGCUCGAGCCCGGGUAAGUGUAAAUCGUCUGCAUGCCGCCGGGCGCCAUGCCUGCAGGUCGACUCUAGAAAACAUG”, the binding signal with PUM1 PUF domain R1-NRR is 3.87 log2 enrichment (interaction score).

“GGCUAGAACUAGUGGAUCCCCCGGCGCCCGGCGGCUCGAGCCCGGGUAAGUGGAAAUAGUCUGCAUGCCGCCGGGCGCCAUGCCUGCAGGUCGACUCUAGAAAACAUG”: the binding signal with PUM1 PUF domain R6-EWC is 3.23 log2 enrichment (interaction score); in the experiment with PUM1 PUF domain R6-NWP, 2.26 log2 enrichment (interaction score).

For “GGCUAGAACUAGUGGAUCCCCCGGCGCCCGGCGGCUCGAGCCCGGGUAAGUGUUAAUAGUCUGCAUGCCGCCGGGCGCCAUGCCUGCAGGUCGACUCUAGAAAACAUG”, the binding signal was 4.23 log2 enrichment (interaction score) with PUM1 PUF domain R5-DRC and 4.07 log2 enrichment (interaction score) with PUM1 PUF domain R5-DHV.
